Test results as given in PubChem BioAssay.
Activity calls are given as the source filed them.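 Rule for the calls, unless noted: active = compounds lowering colon cancer cell viability after pretreatment blocking the GSK3B kinase; inactive = the rest.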

assay: stimulators of insulin release from INS-1E, primary screen, cell-based, 5 mM glucose, NPC library (AID 1117329;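 active = compound raises insulin release from rat beta cells at 5 mM glucose, no numeric limit stated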; note: reference of the scale not given here); conditions: rat INS-1E insulin secretion, at 10 µM, active compounds read high

Structure (SMILES)	insulin secretion stimulation
COc1ccnc2c1CCCCC2S(=O)c1nc2ccccc2[nH]1 (stereo not drawn)	1.6% (inactive)
COC1=C(OC)C(=O)C(CC=C(C)CCC=C(C)CCC=C(C)CCC=C(C)CCC=C(C)CCC=C(C)CCC=C(C)CCC=C(C)CCC=C(C)CCC=C(C)C)=C(C)C1=O	3.9% (inactive)
O=[N+]([O-])c1ccc(Oc2ccc(N=C=S)cc2)cc1	-0.5% (inactive)
Oc1ccccc1-c1nnco1	3.2% (inactive)
CCCCC(C)(O)CC=C[C@H]1[C@H](O)CC(=O)[C@H]1CCCCCCC(=O)OC (stereo partly drawn)	0.9% (inactive)
Cc1ccc(/C=N/n2c(-c3ccccc3)csc2=S)cc1	5% (inactive)
Nc1ccc(C(=O)OCC(O)CO)cc1 (stereo not drawn)	0.6% (inactive)
Cc1cc(N)c2cc(NC(=O)Nc3ccc4nc(C)cc(N)c4c3)ccc2n1	8.1% (inactive)
CNC(=O)c1c(I)c(NC(=O)CCCCC(=O)Nc2c(I)c(C(=O)O)c(I)c(C(=O)NC)c2I)c(I)c(C(=O)O)c1I	-0.3% (inactive)
CCCCCCCCCCCCCCCCCCO	-1.7% (inactive)
CC1c2ccccc2CN1NC(=O)c1ccc(Cl)c(S(N)(=O)=O)c1 (stereo not drawn)	1.65% (inactive)
CCN[C@@H]1C[C@H](N)[C@@H](OC2OC(CN)=CCC2N)[C@H](O)[C@H]1O[C@H]1OC[C@](C)(O)[C@H](NC)[C@H]1O (stereo partly drawn)	0.5% (inactive)
Oc1ccccc1C=NCc1ccccc1	-2.2% (inactive)
C=Cc1ccccc1	3.5% (inactive)
O=C(Nc1ccc(Cl)cc1)Nc1ccc(Cl)c(C(F)(F)F)c1	-0.8% (inactive)
CCOC(=O)c1ccc(O)c(O)c1	4% (inactive)
C=CCNc1nc(NCC=C)nc(N2CCN(C(c3ccc(F)cc3)c3ccc(F)cc3)CC2)n1	-0.6% (inactive)
O=S(=O)(O)c1ccc(O)cc1	-2.6% (inactive)
CCNC(=O)NCCCOc1cccc(CN2CCCCC2)c1	4.7% (inactive)
CC(C)(C)c1ccc2c(S(=O)(=O)O)c(C(C)(C)C)ccc2c1	0.3% (inactive)
NCC(=O)O	-2.4% (inactive)
CN1N=C(C(N)=O)CCC1=O	1.05% (inactive)
Oc1cc(O)cc(O)c1	-1.3% (inactive)
CCOC(=O)c1ccc(OCCN2C[C@H](O)[C@@H](O)[C@H](O)[C@H]2CO)cc1	0.1% (inactive)

assay: growth inhibition of GSK3B-pretreated HCT116 cells – cell-based, CellTiter-Glo, 0.2 to 20 µM (AID 1117336); conditions: HCT116 viability after GSK3B inhibitor, at 20 µM, active compounds read high

Structure (SMILES)	viability decrease
Cc1ncc(COP(=O)(O)O)c(C=O)c1O	9.5% (inactive)
CCCCCOc1ccc(C2SC(=O)NC2=O)cc1OCC (stereo not drawn)	46.8% (inactive)
CC1(C)S[C@@H]2[C@H](NC(=O)Cc3ccccc3)C(=O)N2[C@H]1C(=O)O (tested in a mixture with another compound)	-4.9% (inactive)
CC[C@@]1(c2ccccc2)NC(=O)N(C)C1=O	2.35% (inactive)
CC(=O)CCC(=O)O	-4.6% (inactive)
C=Cc1c(C)c2cc3nc(cc4[nH]c(cc5nc(cc1[nH]2)C(C)=C5CCC(=O)O)c(CCC(=O)OC)c4C)[C@@]1(C)C3=CC=C(C(=O)OC)[C@@H]1C(=O)OC	97.7% (active)
CS(=O)(=O)c1ccc(-c2cn3ccccc3n2)cc1	18.1% (inactive)
C[C@@H]1C[C@H]2[C@@H]3CCC4=CC(=O)C=C[C@]4(C)[C@@]3(F)[C@@H](O)C[C@]2(C)[C@@]1(O)C(=O)COC(=O)c1ccncc1	-41.3% (inactive)
COc1cc(S(N)(=O)=O)cc(C(=O)O)c1OC	16.8% (inactive)
C/C=C/C=N/NC(=O)c1ccncc1	-6.2% (inactive)
Cc1ccccc1N1CCN(CCc2nnc3n2CCCC3)CC1	25.8% (inactive)
O=C(CCOCCOCCOCCOCCC(=O)Nc1c(I)cc(I)c(C(=O)O)c1I)Nc1c(I)cc(I)c(C(=O)O)c1I	-4.7% (inactive)
O=C(CN1CCNCC1)NC1CCCCC1	-3.9% (inactive)
CCN1C(=O)c2ccccc2C1Nc1ccc(OCCN2CCCCC2)cc1 (stereo not drawn)	10.5% (inactive)
CCCCCCCCCCC(CO)CCCCCCCC (stereo not drawn)	11.5% (inactive)
COc1ccnc2c1CCCCC2S(=O)c1nc2ccccc2[nH]1 (stereo not drawn)	-54.1% (inactive)
COC1=C(OC)C(=O)C(CC=C(C)CCC=C(C)CCC=C(C)CCC=C(C)CCC=C(C)CCC=C(C)CCC=C(C)CCC=C(C)CCC=C(C)CCC=C(C)C)=C(C)C1=O	13.5% (inactive)
O=[N+]([O-])c1ccc(Oc2ccc(N=C=S)cc2)cc1	97.7% (active)
Oc1ccccc1-c1nnco1	-2.4% (inactive)
CCCCC(C)(O)CC=C[C@H]1[C@H](O)CC(=O)[C@H]1CCCCCCC(=O)OC (stereo partly drawn)	-0.5% (inactive)

Structure (SMILES)	viability decrease
Cc1ccc(/C=N/n2c(-c3ccccc3)csc2=S)cc1	50.3% (active)
Nc1ccc(C(=O)OCC(O)CO)cc1 (stereo not drawn)	0.9% (inactive)
Cc1cc(N)c2cc(NC(=O)Nc3ccc4nc(C)cc(N)c4c3)ccc2n1	54.4% (active)
CNC(=O)c1c(I)c(NC(=O)CCCCC(=O)Nc2c(I)c(C(=O)O)c(I)c(C(=O)NC)c2I)c(I)c(C(=O)O)c1I	-17.5% (inactive)
CCCCCCCCCCCCCCCCCCO	-15.2% (inactive)
CC1c2ccccc2CN1NC(=O)c1ccc(Cl)c(S(N)(=O)=O)c1 (stereo not drawn)	26.4% (inactive)
CCN[C@@H]1C[C@H](N)[C@@H](OC2OC(CN)=CCC2N)[C@H](O)[C@H]1O[C@H]1OC[C@](C)(O)[C@H](NC)[C@H]1O (stereo partly drawn)	-7.4% (inactive)
Oc1ccccc1C=NCc1ccccc1	0.9% (inactive)
C=Cc1ccccc1	-5% (inactive)
O=C(Nc1ccc(Cl)cc1)Nc1ccc(Cl)c(C(F)(F)F)c1	99.4% (active)
CCOC(=O)c1ccc(O)c(O)c1	88.4% (active)
C=CCNc1nc(NCC=C)nc(N2CCN(C(c3ccc(F)cc3)c3ccc(F)cc3)CC2)n1	50.3% (active)
O=S(=O)(O)c1ccc(O)cc1	-3.65% (inactive)
CCNC(=O)NCCCOc1cccc(CN2CCCCC2)c1	1.2% (inactive)
CC(C)(C)c1ccc2c(S(=O)(=O)O)c(C(C)(C)C)ccc2c1	-22% (inactive)
NCC(=O)O	1.6% (inactive)
CN1N=C(C(N)=O)CCC1=O	3.8% (inactive)
Oc1cc(O)cc(O)c1	-20.3% (inactive)
CCOC(=O)c1ccc(OCCN2C[C@H](O)[C@@H](O)[C@H](O)[C@H]2CO)cc1	-17.2% (inactive)
